Each structure is given as a SMILES string. Out of some 290,000 compounds screened, about 2,600 (0.9%) were called active. The sample holds actives, similar compounds and a random draw of the others, so the mix is not that of the screen. Values without a mark were called inactive.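 The calls were made as follows: active = inhibition above the mean of all tested compounds plus 3 SD, cutoff set per screening run (cut at about 7.5% in these data); inactive = the rest.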

The test system of this assay is VIM-2 metallo-beta-lactamase (Pseudomonas aeruginosa). Put plainly: VIM-2 metallo-beta-lactamase inhibitors, primary screen, biochemical, epi-absorbance readout, Pseudomonas aeruginosa enzyme (AID 1527).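 Also: red hydrolysis product quenches plate fluorescence so inhibitors raise well fluorescence; 0% = enzyme with DMSO and 100% = DMSO without enzyme.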 Conditions: purified VIM-2, nitrocefin hydrolysis, epi-absorbance fluorescence; at 5.6 µM; active compounds read high.
A word on the inhibition: it is the change of the read-out against control, counted positive when it falls. As for `CSc1nc2ccccc2c(=O)n1Cc1ccc(F)cc1`, the inhibition was -1.75%.
In the case of `CCn1cc(CN2CCC(C(=O)Nc3cccc(-c4cccc(Cl)c4)c3)CC2)c(C)n1` it was -1.75%.
To `Cn1c(=O)c2c(nc(N3CCOCC3)n2CCNC2=NCCC2)n(C)c1=O` belongs 16% (active); to `CCOc1ccccc1NC(=S)N1CCN(c2cccc(C)c2C)CC1`, -0.35%; to `O=C(NCCCN1CCOCC1)c1ccccc1NS(=O)(=O)c1ccc(Br)cc1`, -2.82%.
In the case of `O=C(Cc1cccs1)Nc1nnc(SCc2ccc(F)cc2)s1` it was 0.7%.
On to `COc1ccc(-c2nn3c(-c4ccccc4)nnc3s2)cc1OC`, for which the inhibition was 14.4% (active).
In the case of `Cn1c(C(=O)NCCc2ccsc2)cc2c(=O)n(C)c3ccccc3c21` it was 4.63%.
In the case of `O=C(Nc1ccc2c(c1)OCCO2)c1cnccn1` it was -1.18%; in that of `Cc1cc(=O)oc2c1ccc1ccccc12`, 10.6% (active).
With `Cc1cc(N/N=C\c2ccc(Br)cc2)nc(-n2nc(C)cc2C)n1`, the inhibition was -1.15%.
In the case of `CC(=O)NC(CC(=O)Nc1cccc(S(=O)(=O)N2CCCC2)c1)c1ccccc1` (stereo unspecified) it was -3.12%.
Turning to `COc1ccc(CCn2c(=N)c(C(=O)NCc3ccco3)cc3c(=O)n4cccc(C)c4nc32)cc1`, the inhibition was -1.42%.
To `COc1ccccc1C(=O)NNC(=O)CCN1C(=O)/C(=C\c2ccccc2)SC1=S` belongs -3.54%; to `Cc1cc(C)cc(N(CC(=O)NC2CCCC2)C(=O)CCC(=O)Nc2cc(C)on2)c1`, -2.81%; to `CCOc1ccc(C)cc1S(=O)(=O)NC1CCCCCC1`, -2.78%.
In the case of `O=C(NCCN1CCOCC1)c1cc(-c2cccs2)nc2ccccc12` it was -0.14%; in that of `Cc1cc2nc3c(=O)n(Cc4ccccc4)c(=O)[nH]c3nc2cc1N`, 13.2% (active); in that of `Cc1cccn2cc(-c3cccc(S(=O)(=O)N4CCCCC4)c3)nc12`, -0.51%.
To `CCOC(=O)N1CCN(S(=O)(=O)N2CCCC(C(=O)NCCCN3CCC(C)CC3)C2)CC1` (stereo unspecified) belongs -0.26%; to `CCSc1nc2sc3c(c2c(=O)[nH]1)CC(C)(C)OC3`, 0.86%.
Consider `O=c1c2ccccc2oc2nc(C3CCCCC3)n(Cc3ccco3)c(=O)c12`, for which the inhibition is -2.32%.
In the case of `CN1CCC(OC(=O)COc2ccc(Cl)cc2Cl)CC1` it was 4.57%.
To `CN1CCN(c2nc(Nc3ccc(O)cc3)nc3ccccc23)CC1` belongs 12.2% (active).
To `O=C(NNS(=O)(=O)c1ccccc1)c1cnn(-c2ccc(Cl)cc2)c1C(F)(F)F` belongs -0.91%; to `COc1cc(CN2CCCC(C(=O)c3ccc(SC)cc3)C2)cc(Cl)c1O` (stereo unspecified), -0.31%.
For the compound `CCN1CCCC1CNC(=O)c1cc2c(=O)n(C)c3ccccc3c2n1C` (stereo unspecified), the inhibition is 19.9% (active).
In the case of `CC(C)(C)C(=O)CN1C2=NCCN2c2ccccc21` it was -3.12%; in that of `Cn1c(=O)cc(OCCCC(=O)N2CCN(c3ccccn3)CC2)c2ccccc21`, -0.05%; in that of `C=CCOc1cccc(C2C(C(=O)c3ccc(C)o3)=C(O)C(=O)N2CCCn2ccnc2)c1` (stereo unspecified), -2.31%.
In the case of `CC(=O)c1ccc2c(ccc3ccccc32)c1` it was -0.35%; in that of `CN(C)CCNc1ccc(-c2n[nH]c(=O)c3ccccc23)cc1[N+](=O)[O-]`, 78.8% (active).
In the case of `Cc1cccc(C)c1NC(=O)CS(=O)CC(=O)N1CCN(c2ccccc2)CC1` (stereo unspecified) it was -3.23%; in that of `CN1CCN(Cc2c(O)ccc3c2oc(=O)c2ccccc23)CC1`, 12% (active).
Take `CC(C)c1cc(NCc2ccccn2)n2c(nc3ccccc32)c1C#N`: the inhibition is 3.25%.
To `CCN(CC)CCNc1ccc(Cl)cc1[N+](=O)[O-]` belongs 0.16%; to `CCCn1c(SCC(=O)c2ccc3c(c2)OCCO3)nnc1C(C)C`, 9.77% (active); to `CCc1nc2oc3ccccc3c(=O)c2c(=O)n1Cc1ccc(OC)cc1`, -2.13%.
With `Cc1ccc(S(=O)(=O)N(CC(=O)NCCSC2CCCCC2)c2ccccc2F)cc1`, the inhibition was -2.1%.
In the case of `CCC1(C)Cc2c(sc3nc(SC)nc(N)c23)CO1` (stereo unspecified) it was -3.26%; in that of `COc1ccccc1NC(=O)CCN1CCN(c2ccc(Cl)cc2)CC1`, 0.08%.
In the case of `Cc1cc(OCCCN2CCN(Cc3ccccc3)CC2)ccc1[N+](=O)[O-]` it was 8.13% (active).
To `COc1ccc(C(=O)Nc2nc(-c3ccc(S(=O)(=O)N4CCOCC4)cc3)cs2)cc1` belongs -4.64%.
As to `Cc1ccc2[nH]c(=O)c(CC(=O)O)c(-c3ccccc3)c2c1`, the inhibition was -3.01%.
As for `O=C(NCCc1cccc(F)c1)C1CCCN(c2nc3ccccc3s2)C1` (stereo unspecified), the inhibition is 0.44%.
To `CC(=O)c1nc2ccccc2n1Cc1ccccc1` belongs -0.19%; to `CN(C(=O)c1cc2c(=O)n3ccccc3nc2s1)C1CCCCC1`, 3.44%; to `COCC(=O)N1CCc2ccc(NC(=O)c3ccccc3Cl)cc2C1`, -2.32%.
Consider `Cc1cccc(OCC(=O)NCC(=O)N/N=C/c2ccc(N(C)C)cc2)c1`, for which the inhibition is 0.77%.
In the case of `CCOC(=O)[C@@H]1[C@H]2COc3cc(OC)ccc3[C@H]2N2C(=O)N(c3ccc(F)cc3)C(=O)[C@]12C` it was -2.77%; in that of `CN1C(=O)/C(=C\c2cc(Br)cs2)c2ccccc21`, 0.8%; in that of `COc1ccc(CCNc2nc3ccc(C)cc3n3cnnc23)cc1OC`, 0.51%.
Consider `O=C(NCCCN1CCOCC1)c1ccccc1NS(=O)(=O)c1ccc(F)cc1`, for which the inhibition is -1.71%.
On to `Cc1ccc(SCC(=O)c2cc(C)c(OC(=S)N(C)C)c(C)c2)cc1`, for which the inhibition is -4.92%.
To `CC(C)Oc1ccc(CN2CCC(n3nccc3NC(=O)c3cccnc3)CC2)cc1` belongs -0.44%.
In the case of `CSCC[C@H](NC(=O)OC(C)(C)C)C(=O)N/N=C/c1cc2ccc(C)cc2nc1Cl` it was 0.5%; in that of `NC(=O)C1CCN(C(=O)COc2ccc3c4c(c(=O)oc3c2)CCC4)CC1`, 14.1% (active).
Turning to `CCc1ccc(/C=C2\SC(N3CCOCC3)=NC2=O)cc1`, the inhibition was -0.98%.
To `CCOC(=O)CSc1nc2ccc(C)cc2n2cnnc12` belongs 9.79% (active); to `COc1ccccc1NC(=O)c1cc(N2C(=O)C3C4CCC(C4)C3C2=O)ccc1Cl` (stereo unspecified), -0.65%; to `CC(C)c1ccc(OCC(O)CN2CCN(c3ccccn3)CC2)cc1` (stereo unspecified), -3.55%.
To `COc1cc(-c2nnn(CC(=O)NCc3ccccc3)n2)cc(OC)c1OC` belongs -0.9%; to `O=C(O)CC/C(=C\c1cc2c(cc1Br)OCO2)c1nc2ccccc2s1`, 7.92% (active); to `CCCCc1cc(=O)oc2c(C)c(OCC(=O)N3CCC(C(N)=O)CC3)ccc12`, -1.28%.
Regarding `COc1ccc(/C=C2\SC(=S)N(CCC(=O)Nc3ccccn3)C2=O)cc1OC`, the inhibition is -0.57%.
To `CCN(CC)CCCNC(=O)COc1ccc2oc3c(c2c1)CCCC3` belongs -0.12%.
In the case of `CCCc1[nH]nc2c1C(c1c(C)nn(-c3ccccc3)c1Cl)C(C#N)=C(N)O2` (stereo unspecified) it was -2.17%.
In the case of `Cn1cnnc1SCc1nnc(-c2ccccc2Br)o1` it was -0.36%; in that of `Cc1c(OC(C)C(=O)N[C@@H](Cc2ccccc2)C(=O)O)ccc2c3c(c(=O)oc12)CCCC3` (stereo partly specified), 6.52%; in that of `O=C(N/N=C/c1cccc([N+](=O)[O-])c1)C1CC(=O)N(c2ccc(Br)cc2)C1` (stereo unspecified), -1.97%.
With `O=C1Nc2ccccc2/C1=C/c1ccnc2ccccc12`, the inhibition is 8.11% (active).
To `CCN1CCN(CCNC(=O)c2ccc(/C=C3/Sc4ccccc4N(Cc4cccc(C)c4)C3=O)cc2)CC1` belongs -2.77%; to `COc1cccc2c(O)cc(=O)n(C)c12`, -2.19%.
To `NC(N)=Nc1nc(-c2ccccc2)c2cc(Cl)ccc2n1` belongs 9.54% (active).
In the case of `COc1ccccc1OCCCC(=O)Nc1ccc2c(c1)OCCO2` it was -2.36%; in that of `CCOC(=O)N1CCN(Cc2nnc(-c3ccccc3Cl)o2)CC1`, -1.67%.
`Cc1cc2occ(CC(=O)NNC(=O)c3ccccc3F)c2cc1C`: the inhibition was -1.98%.
In the case of `Cc1cccc2c(=O)n3c(nc12)CCCCC3` it was -3.47%; in that of `COc1ccccc1CCNS(=O)(=O)c1cc2c3c(c1)C(C)C(=O)N3CCC2` (stereo unspecified), 1.4%.
In the case of `COc1ccc(CCNC(=O)CCn2c(=O)c3ccccc3n(CC(=O)NCC3CCCO3)c2=O)cc1OC` (stereo unspecified) it was -1.51%; in that of `Cn1c(=O)c2c(nc(N3CCCCCC3)n2CC(=O)c2ccc(Br)cc2)n(C)c1=O`, -2.28%; in that of `O=C1Nc2cc(C(=O)N3CCC(N4CCCCC4)CC3)ccc2S/C1=C\c1ccccc1`, 27.9% (active).
Regarding `CN(C)/C=C1/C(=O)Nc2ccccc21`, the inhibition is -0.22%.
As for `COc1ccccc1N1CCN(c2nc(C)cc(=O)[nH]2)CC1`, the inhibition was -1.83%.
Turning to `CCn1c(Cc2ccc(OC)cc2)nnc1SCC(=O)Nc1ccc(N2CCOCC2)cc1`, the inhibition is -1.86%.
In the case of `O=C(O)CS/C(=C\c1ccc(F)cc1)c1nc2ccccc2s1` it was 2.23%.
In the case of `COc1cc(-c2nn3c(-c4cccc(C)c4)nnc3s2)cc(OC)c1OC` it was 14.8% (active); in that of `CCC(=O)NCc1cc(-c2nn(C)c(=O)c3ccccc23)ccc1OC`, 1.81%.
To `Cn1c(=O)cc(OCCCC(=O)N2CCN(Cc3ccc4c(c3)OCO4)CC2)c2ccccc21` belongs 9.27% (active); to `Cc1ccc(CNC(=O)c2ccc(CS(=O)Cc3cccc(Cl)c3)o2)cc1` (stereo unspecified), -2.03%.
As for `Cc1ccccc1C(=O)NC(=S)NC1CC1`, the inhibition was -2.76%.

Source of the values: PubChem BioAssay AID1527 (The Scripps Research Institute Molecular Screening Center, 2009).
